The record followed here is PubChem BioAssay (NCI).

Experiment [1] in a line: NCI Yeast Anticancer Drug Screen. Data for the rad50 strain (AID 155).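 Note: 0% = growth of vehicle-only cultures of the same strain.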 To be noted: S. cerevisiae rad50 strain growth inhibition; at 50.0 µM; stronger effect = higher value. The method in brief: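 Genetically altered yeast (DNA repair pathway); compound treatment; growth inhibition vs vehicle ctrl.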
Experiment [2] in a line: NCI Yeast Anticancer Drug Screen. Data for the mec2-1 strain (AID 157). To be noted: S. cerevisiae mec2-1 strain, at 50.0 µM, stronger effect = higher value. The method in brief: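 Using mec2-1 yeast: add compound, measure growth, express inhibition versus vehicle-treated cultures.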
Experiment [3] can be described thus: NCI Yeast Anticancer Drug Screen. Data for the sgs1 mgt1 strain (AID 161).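 Note: 0% = growth of cultures given vehicle only.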 To be noted: S. cerevisiae sgs1 mgt1 strain, at 50.0 µM, stronger effect = higher value. The method in brief: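 Compounds are added to genetically altered yeast, and growth is compared with cultures given vehicle alone to give percent inhibition.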
Experiment [4] is described as follows: NCI Yeast Anticancer Drug Screen. Data for the cln2 rad14 strain (AID 165).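 Note: 0% = growth equal to vehicle treated cultures.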 To be noted: S. cerevisiae cln2 rad14 strain, at 50.0 µM, stronger effect = higher value. In a few lines:
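Yeast strain cln2 rad14, bearing defects in cell cycle control and DNA repair, serves as the test system; values reflect growth inhibition compared with vehicle.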

The nature of experiment [5]: NCI Yeast Anticancer Drug Screen. Data for the bub3 strain (AID 167). To be noted: S. cerevisiae bub3 mutant strain, at 50.0 µM, stronger effect = higher value. The method in brief: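 Yeast carrying a defined mutation is treated with each compound, and growth is compared with that of vehicle-exposed cells to give inhibition.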
Experiment [6] can be described thus: NCI Yeast Anticancer Drug Screen. Data for the mlh1 rad18 strain (AID 175). The following applies: S. cerevisiae mlh1 rad18 strain growth inhibition; at 50.0 µM; stronger effect = higher value. In a few lines:
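Steps: expose repair-defective yeast to compound; measure growth; express inhibition against vehicle-treated controls.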

Compounds without any hit were thinned out: in the full panel of roughly 79,000, 15% have a hit. A number with no mark means an inactive call. Activity calls are given as the source filed them. Cut-off read from the data, not from the text of the source: active = growth inhibition above about 70%; inactive = the rest.

As for `CCCc1ccccc1NC(=O)NCCCl`, the growth inhibition in experiment [1] was -1.75%; in experiment [2] it was -2.5%; in experiment [3], -0.5%; in experiment [4], -30.6%; in experiment [5], -12.9%; in experiment [6], 5.6%.

In the case of `O=C(O)C1CCCN1/N=C/c1cccc([N+](=O)[O-])c1` (stereo unspecified), the growth inhibition in experiment [1] is -11.1%; in experiment [2], -1.3%; in experiment [3] it was 9.1%; in experiment [4], -5.4%; in experiment [5] it was 24.6%; in experiment [6] it was -11.3%.

With `COc1ccc([C@H]2CC3C(=O)N(c4ccc(OC)cc4)C(=O)C3c3[nH]c4ccccc4c32)cc1` (stereo partly specified), the growth inhibition in experiment [1] was -10.1%; in experiment [2] it was -2.95%; in experiment [3], -1.05%; in experiment [4], -64.2%; in experiment [5], -16.4%; in experiment [6] it was -16.9%.

With `C=CCOC(=O)C(C#N)C(C)CC(=O)OCC` (stereo unspecified), the growth inhibition is -5.65% in experiment [1]; -1.15% in experiment [2]; -22.9% in experiment [3]; -0.35% in experiment [4]; 5.25% in experiment [5]; -5.55% in experiment [6].

As to `CC(C)=CC(=O)OC1C2C(C)=CC(O)C(O)C2(C)C2C3(O)OCC24C(CC(=O)OC14)C(C)C3O` (stereo unspecified), the growth inhibition was 56.5% in experiment [1]; 38.1% in experiment [2]; 23.4% in experiment [3]; 48.4% in experiment [4]; 53.5% in experiment [5]; 86.8% (active) in experiment [6].

`N=C1N=Nc2nc(C(C(=O)c3cccs3)c3nc4n(c3O)C(=N)N=N4)c(O)n21` (stereo unspecified): the growth inhibition in experiment [1] is -5.1%; in experiment [2], 17.1%; in experiment [3] it was -1.25%; in experiment [4], -15.3%; in experiment [5] it was 1.7%; in experiment [6], -12.3%.

In the case of `Cc1cnc(NCCCCCCNc2ncc(C)c(-c3ccccc3O)n2)nc1-c1ccccc1O`, the growth inhibition is 13.1% in experiment [1]; -4.55% in experiment [2]; -26.5% in experiment [3]; 4% in experiment [4]; 0.35% in experiment [5]; 4.5% in experiment [6].

For `CCOC(CN(C(C)C)C(C)C)OCC`, the growth inhibition was -16.4% in experiment [1]; -16.8% in experiment [2]; 8% in experiment [3]; 13.8% in experiment [4]; -16.6% in experiment [5]; 14.9% in experiment [6].

In the case of `CNC(=O)OCc1nc(SSC(C)(C)C)n(C)c1COC(=O)NC`, the growth inhibition is 2.65% in experiment [1]; -1.5% in experiment [2]; 20.3% in experiment [3]; 1.9% in experiment [4]; 16.2% in experiment [5]; -9.4% in experiment [6].

Regarding `Cc1cccc(NC(=S)NCCc2ccccn2)c1`, the growth inhibition was -6.85% in experiment [1]; -7.35% in experiment [2]; 17.9% in experiment [3]; -10.8% in experiment [4]; 12.7% in experiment [5]; 5.5% in experiment [6].

Turning to `CC1=[N+]([O-])c2ccccc2C(=O)C1=O`, the growth inhibition in experiment [1] was 35.3%; in experiment [2] it was 12.3%; in experiment [3], 35.3%; in experiment [4] it was 33.6%; in experiment [5], 41.1%; in experiment [6] it was 27.1%.

As to `C/C(=N\NC(=S)N1CCN(c2ccccn2)CC1)c1cccc2cccnc12`, the growth inhibition was 13.4% in experiment [1]; -21.1% in experiment [2]; -18.9% in experiment [3]; 2.4% in experiment [4]; 1.4% in experiment [5]; -0.25% in experiment [6].

As to `CN(Cc1ccccc1)C(=O)c1cccc(C(=O)N(C)Cc2ccccc2)c1`, the growth inhibition in experiment [1] was 9.85%; in experiment [2], 22.5%; in experiment [3] it was 19.1%; in experiment [4], 13.8%; in experiment [5], 21.7%; in experiment [6], 17.6%.

Turning to `Nc1c(Cl)cc(C(=O)NC2CC2)cc1Cl`, the growth inhibition was -13.1% in experiment [1]; -27.8% in experiment [2]; -11.2% in experiment [3]; -4.8% in experiment [4]; -26.6% in experiment [5]; -24.9% in experiment [6].

Consider `C=Cc1c2ccccc2cc2c1ccc1ccccc12`, for which the growth inhibition is 89.3% (active) in experiment [1]; 95.2% (active) in experiment [2]; 93.5% (active) in experiment [3]; 87.2% (active) in experiment [4]; 93.3% (active) in experiment [5]; 95.2% (active) in experiment [6].

Turning to `CN(C(=N)N)c1ccc(C(=O)Oc2ccc([N+](=O)[O-])cc2)cc1`, the growth inhibition was 14.8% in experiment [1]; 12.8% in experiment [2]; 29.6% in experiment [3]; 1.35% in experiment [4]; 15.1% in experiment [5]; 17.1% in experiment [6].

For the molecule `CC(=O)NCCO`, the growth inhibition was -12.7% in experiment [1]; -22.8% in experiment [2]; -12.7% in experiment [3]; -19.4% in experiment [4]; 3.9% in experiment [5]; 7.25% in experiment [6].

For the molecule `O=c1/c(=C\c2ccccc2Cl)sc2n1CCN=2`, the growth inhibition in experiment [1] was 22.2%; in experiment [2], 5.8%; in experiment [3], 4.9%; in experiment [4] it was 15.4%; in experiment [5], 11.3%; in experiment [6] it was 24.9%.

Take `CSc1cc(C)c(O)c(CO)c1`: the growth inhibition in experiment [1] was 6.7%; in experiment [2] it was 2.9%; in experiment [3] it was 18.2%; in experiment [4] it was -2.35%; in experiment [5] it was 12.7%; in experiment [6] it was 3%.

In the case of `CCCCOS(=O)(=O)c1ccc([N+](C)(C)C)cc1`, the growth inhibition in experiment [1] was 3.9%; in experiment [2], 1.75%; in experiment [3], -10.6%; in experiment [4] it was 12.2%; in experiment [5], 0.6%; in experiment [6], -7%.

Turning to `COC(=O)C(Cc1nc2ccccc2[nH]c1=O)/C(=N\NC(C)(C)C)C(=O)Nc1c(C)cc(Br)cc1C` (stereo unspecified), the growth inhibition is 17.2% in experiment [1]; -4.55% in experiment [2]; 5.9% in experiment [3]; -35.8% in experiment [4]; 3.7% in experiment [5]; -3% in experiment [6].
